Results from the supplement of paper PMC3334620.
In all, about 33,000 sequences were measured (“E-score (-0.5 to 0.5)”: median about -0.011, highest 2% from about 0.28 on). This is one part of a sample in which the highest values are shown more often than they occur.

The sequences below were run against T1, Gcr1 (UniProt P07261) (assay: PBM E-score (8-mer binding enrichment) (E-score (-0.5 to 0.5)); higher = stronger / more preferred TF binding). Details: protein concentration: 100 nM; construct: GST-full length.
T1 sequence: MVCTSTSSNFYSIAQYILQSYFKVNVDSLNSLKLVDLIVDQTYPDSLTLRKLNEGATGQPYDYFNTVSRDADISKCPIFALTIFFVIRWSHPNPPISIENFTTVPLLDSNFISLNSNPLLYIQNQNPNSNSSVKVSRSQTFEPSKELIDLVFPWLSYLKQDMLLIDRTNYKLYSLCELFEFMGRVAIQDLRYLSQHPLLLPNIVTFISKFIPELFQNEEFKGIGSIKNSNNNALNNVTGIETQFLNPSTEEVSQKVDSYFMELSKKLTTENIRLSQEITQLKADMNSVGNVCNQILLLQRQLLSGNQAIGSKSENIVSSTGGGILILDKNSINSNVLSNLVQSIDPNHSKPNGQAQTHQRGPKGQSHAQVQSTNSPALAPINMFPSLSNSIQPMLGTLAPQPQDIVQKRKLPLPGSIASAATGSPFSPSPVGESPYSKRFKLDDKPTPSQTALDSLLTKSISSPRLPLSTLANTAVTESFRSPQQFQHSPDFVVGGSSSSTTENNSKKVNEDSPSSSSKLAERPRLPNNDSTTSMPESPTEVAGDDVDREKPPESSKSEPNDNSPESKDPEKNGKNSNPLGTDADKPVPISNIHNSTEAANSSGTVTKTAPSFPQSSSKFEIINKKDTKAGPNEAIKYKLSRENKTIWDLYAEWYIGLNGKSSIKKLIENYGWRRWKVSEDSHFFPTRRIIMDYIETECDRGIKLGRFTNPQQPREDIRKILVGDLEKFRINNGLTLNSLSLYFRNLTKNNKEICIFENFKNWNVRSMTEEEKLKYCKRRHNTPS
Procedure: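 Universal 'all 10-mer' protein binding microarrays (Agilent AMADID 015681) probed with GST-tagged S. cerevisiae TFs (full-length or DBD) made by in vitro transcription/translation (PURExpress), about 100-200 nM. Bound TF was detected with fluorescent anti-GST. Each ungapped 8-mer (which stands for itself and its reverse complement) is scored by the PBM enrichment score (E-score), a modified Wilcoxon-Mann-Whitney statistic from -0.5 to +0.5, computed with the Universal PBM Analysis Suite. Scale: above 0.35 generally sequence-specific binding.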

| Sequence | PBM E-score |
| --- | --- |
| GGATACCA | 0.33 |
| CGGCGCGC | 0.193 |
| GATGCGGC | 0.299 |
| CACAGGAA | 0.118 |
| CAGTCCCA | 0.0489 |
| CGGGCTTA | 0.00411 |
| TAAATACA | 0.161 |
| GTGATCCA | -0.0936 |
| AAAGCAGC | -0.0508 |
| GCTCGACC | 0.00687 |
| CAGCTGCA | -0.0536 |
| CCGTCTCG | -0.0715 |
| CCAGCAGC | 0.272 |
| CGACGCCA | 0.157 |
| CTTAGATA | 0.0548 |
| AGATGCCA | 0.385 |
| ATAAGACG | 0.192 |
| AAGCTGCC | 0.347 |
| ATACCGGG | 0.208 |
| GGTGGAAC | 0.0244 |
| CAAGACAC | 0.0836 |
| TGATACCA | 0.107 |
| ACATCTAC | -0.0726 |
| GGAGCCAA | 0.33 |
| GAGGTGCC | 0.281 |

| Sequence | PBM E-score |
| --- | --- |
| ACACGCCG | 0.199 |
| CTTACCCC | -0.052 |
| CCATTTAC | 0.0873 |
| AGGCTTGG | 0.0323 |
| CGGCAGAC | -0.254 |
| AGTCTCGC | -0.154 |
| GAGGCTGC | 0.253 |
| CGGGCACC | 0.376 |
| AGACGAAG | 0.335 |
| AGGTAGCC | 0.238 |
| AGGCGCAG | 0.157 |
| CAGGCCGA | -0.0271 |
| ATGTGCCG | -0.205 |
| CGGCATCC | 0.444 |
| CAACTTCA | -0.0643 |
| GGCAATGA | -0.202 |
| GGCGCCAC | 0.253 |
| GAGCACCA | 0.207 |
| ACCTGTAC | 0.0266 |
| AGGATTCA | -0.164 |
| AACTAGGC | 0.122 |
| TAGAGGAA | 0.396 |
| GGGGAACC | 0.161 |
| GAACTGGA | 0.303 |
| CGTATCTA | 0.0661 |

| Sequence | PBM E-score |
| --- | --- |
| AGCTGCAT | -0.077 |
| AAGCAGCA | -0.176 |
| TGCGTCCA | 0.0639 |
| ATTCAAGC | -0.0491 |
| TATGCCCA | -0.14 |
| GGGAACGA | -0.0791 |
| GTTCCAGA | 0.257 |
| AAAACGCT | -0.0686 |
| GAAGCTCA | 0.224 |
| CAGCTGCC | 0.352 |
| ATGACATA | 0.127 |
| AGTGGCAC | 0.15 |
| ATTGGGGC | 0.124 |
| AGGCTCAA | -0.283 |
| CATTCGGA | 0.00656 |
| CGGGCCGC | 0.0123 |
| ATCCGGAT | 0.286 |
| CGGCAACA | 0.206 |
| ACTGTGCT | -0.231 |
| GTTTGGGA | -0.0986 |
| CAGTACCA | 0.0486 |
| CGAACACC | -0.135 |
| TAAACCGA | -0.235 |
| GATGAGAA | -0.138 |
| ACATTGCT | 0.0699 |

| Sequence | PBM E-score |
| --- | --- |
| TAGCACCA | 0.323 |
| CAAAACGC | 0.025 |
| CGGAGTCC | 0.281 |
| AATACAAT | -0.0331 |
| ATGGCGGC | 0.0606 |
| GCTTCTAC | 0.301 |
| ACACTGGA | 0.264 |
| CCTTTCAG | -0.117 |
| ACAAGATG | 0.294 |
| GAAGCGGA | 0.328 |
| GCGATCCC | 0.0838 |
| GTAGGATA | -0.109 |
| CGAGACGC | 0.131 |
| ATCCCCCG | 0.175 |
| GCGGCGAC | 0.148 |
| CAACGCCC | 0.0625 |
| CAGTGCCA | -0.0969 |
| AGGGGAAT | 0.341 |
| ACAGCTTA | -0.0153 |
| ACGCAGCG | 0.244 |
| CCACAATC | 0.156 |
| CCGGTTGC | 0.317 |
| AGGACGCA | 0.0414 |
| TCCGGAAA | 0.172 |
| AATAGAGA | -0.0168 |

| Sequence | PBM E-score |
| --- | --- |
| CCCTCAGC | -0.0815 |
| AGGAAGAG | -0.0854 |
| CACCACCG | -0.0609 |
| GAAGCCGC | 0.439 |
| ATGTACAC | 0.00539 |
| ATATGCTA | 0.115 |
| AGCAGCTG | 0.311 |
| GCGCATCC | 0.331 |
| AGTGGACG | 0.315 |
| AAACGCCG | 0.0308 |
| CGGTAGCC | 0.296 |
| CACTTGAG | 0.00447 |
| AAGAAGAG | 0.237 |
| CTGTCTTA | 0.0396 |
| ATCGGGAC | 0.0526 |
| CGGGCGCA | 0.0492 |
| CTCCGATC | -0.00026 |
| TATTGGGA | -0.02 |
| CGCATCTA | 0.204 |
| CCTCCCCG | 0.0903 |
| GCTTCAAA | 0.192 |
| GGCGTCAA | -0.0289 |
| CCTGCTCA | -0.0926 |
| AGGCGCTC | -0.0859 |
| GAGCCGTA | 0.0183 |

| Sequence | PBM E-score |
| --- | --- |
| CAGGTCAA | -0.173 |
| CCGGACGC | 0.31 |
| ATGGGCTC | 0.102 |
| CTCCAGAA | 0.0346 |
| GGTGCTGA | 0.335 |
| GCAGGAAC | -0.0184 |
| TCCTCTAA | 0.282 |
| GATGGCCA | -0.214 |
| ATGTCCCG | -0.183 |
| TTAACCAA | -0.0373 |
| GACAAACA | -0.0622 |
| AAAATTGC | -0.203 |
| CGCCTGTC | -0.105 |
| AGAAGTTA | 0.0491 |
| AACAGGTA | 0.269 |
| CTCCTGAA | 0.085 |
| CACGGTAA | -0.233 |
| CTCCAAGA | 0.0262 |
| AAGATCCT | 0.0935 |
| CTTTCGAA | -0.0912 |
| ACACCCTA | -0.021 |
| ACCGTCCT | -0.196 |
| GCAGCCGC | 0.282 |
| AAAGTAAT | 0.154 |
| AACCTGTA | 0.211 |

| Sequence | PBM E-score |
| --- | --- |
| TCTGCCAA | 0.00421 |
| CGTACCGC | -0.162 |
| AGGACGCG | 0.283 |
| AGAGCCAC | 0.13 |
| ATTATGGA | 0.161 |
| CCATCCTA | 0.0473 |
| GTTTTGTA | 0.0369 |
| GGGACCCC | 0.00587 |
| CCGGCGTA | -0.139 |
| ACCTGTAA | -0.0579 |
| CGATTTAC | -0.039 |
| TCCTATAA | 0.334 |
| TTCAGAAA | 0.12 |
| CTCCGCGA | 0.0908 |
| TCGGGGCA | 0.161 |
| TTCCAGAA | 0.287 |
| CGATCTTA | -0.045 |
| CGAGCCAC | -0.116 |
| GAGTACCC | -0.0644 |
| CCAGGAAG | 0.166 |
| ACAGTCCT | -0.141 |
| ACATTCCT | 0.0561 |
| AATGGCGC | 0.253 |
| CTCAATCA | 0.119 |
| TCGTATAA | 0.286 |

| Sequence | PBM E-score |
| --- | --- |
| TAATCCAA | 0.134 |
| AACTACTC | 0.0802 |
| ATCCCATG | -0.0862 |
| CCCCAGAG | -0.0817 |
| CCACCATC | 0.0892 |
| CGGCGCCA | 0.308 |
| AGCTAAAC | -0.126 |
| CGGGCGGC | 0.0469 |
| CATACGCA | 0.0448 |
| CGGATGCC | 0.404 |
| CTGGTGCA | 0.216 |
| AGGGAGCC | 0.296 |
| TATTTAAA | 0.243 |
| AGCGCCCC | 0.153 |
| TGGCACAA | -0.0481 |
| GCTTCCCA | 0.386 |
| GACTTTCA | 0.0748 |
| CCTAGGTC | -0.17 |
| GATGCCAA | 0.351 |
| TCATCTAA | -0.0664 |
| TACCAGTA | 0.224 |
| GCACCCTA | 0.297 |
| GTATTTAA | 0.117 |
| GGAGCCAC | 0.289 |
| CTGCCGAA | -0.0682 |

| Sequence | PBM E-score |
| --- | --- |
| ACTTGCAC | -0.126 |
| ACGCCTCA | -0.137 |
| CCAGGTAA | -0.0543 |
| CCGGCGCA | -0.0778 |
| AAGATGCG | 0.198 |
| TACAGATA | -0.0799 |
| CAGCCCCG | -0.107 |
| AGGCCGCA | -0.0993 |
| CAAGGAAC | 0.0885 |
| CCACAAAG | 0.16 |
| GGGGTTTA | -0.117 |
| GTCGCCTA | 0.0571 |
| GCCAAGAA | 0.124 |
| ACATCCAG | 0.251 |
| AAAAATTC | 0.0187 |
| GAGTTCAC | -0.0309 |
| AGAGGATG | 0.315 |
| CGGAAGAA | -0.0973 |
| TGGACAAA | 0.0886 |
